Assay results as given in the supplement of paper PMC6555819.

Tested on: RARa homodimer (NR concentration 270 nM)
Experiment: PBM binding z-score (relative to random genomic background probes); higher = stronger binding; sequences stand for … in GC…GCGATTGACAGCGTAGAATGAAGG
How it was run: (§1)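 Scanned fluorescence from custom Agilent 4×180K protein-binding microarrays was regression-normalized. Binding z-scores use random background probes as reference. Ligand-free nuclear receptor dimers were incubated on the arrays for 1 h and detected with antibodies against each partner (one per run).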

| Sequence | PBM binding z-score |
| --- | --- |
| TCTCGGAGGACAGGAAGGTCAGAGCTTTCCAGAG | 0.192 |
| ACTATTAGTTGACTTACGGCAACCGATACGACGC | 0.942 |
| CCGGACAGGTGAAAGGTAACTCAGTCTGGTACGC | -0.413 |
| ATCGAAAGGTCGAAGTGAGTATAGAGAAAGGGAA | 1.12 |
| ATATGTAGGTTATCGGCTCATTCAGTTTGCGCAT | 1.01 |
| CCTTCTGGGCCACGAAAGGTCATTGATTCAGTGA | 2.53 |
| CAAACTAGGTCAAGCTCAAAGTCGGTTTGTGCCA | 0.322 |
| TTACCAAGGTGAAAGGTAGTTGATGCACGCCTTG | 0.138 |
| CCAACTGGGCCACGAAAGGTCATTGATTCAGTGA | 1.12 |
| AGAATGAGGTTATACGTAGATCAGGCAAGAAAGT | 0.831 |
| CAAACCAGGTCAAGGTCAAAGTCGGTTTGTGCCA | 2.21 |
| TCATATAGGTAAACAGGTGAAAGTCCGTAAGTTA | 1.12 |
| CGAACGAGAGCATGAGTTGATAGCAAATGCCGAT | -0.33 |
| ACTTACGGGTCAACGAGGTTATGGCACGCGTATA | 0.8 |
| ATCGACAGGTCGACGAGGTGAGTATACACCGTTT | 0.5 |
| CAAACTAGGTCACAGAGGTCAAAGTCCGTGCGTA | 3.31 |
| CCTACTGGGCCAAAGGTCAATGATTCCAATGCTC | 1.53 |
| GCTGCTAGGTCAAATGATGGTCAGCTAAAGCTCG | -0.123 |
| AGAATGAGTTTATACGTAGATCAGGGAAGAAAGT | 0.222 |
| TGAATGAGGGTATAAGATCAGGGAACGTTGCAAA | -0.0465 |

| Sequence | PBM binding z-score |
| --- | --- |
| CCTCGGAGGACAACAGGAGGTCAGTGCTGCCAGA | 0.116 |
| TAGCCTAGGTCAGATCGGGCCAGTATGCGCTATA | -0.754 |
| CCTTTCGGGTCAAGGTTATAGCACGGGTGGTACG | 0.494 |
| GGAACGAGGGCAAAGCTGATAGCATCTGTCGACG | -0.822 |
| TAGCCTAGGTCATTGGGGCAGTATAGTACGCATC | 0.554 |
| ATCTCTAGGTAAGAGTCAGTTCAGTGAAGAACGC | 1.11 |
| AGAATGAGGTTAAGATCAGGCAAACAGAATACAT | 0.263 |
| TTACGAAGGTGAAGGTCGTTGATCCCTCTGTAGA | -0.46 |
| AGAATTAGGTTATTAAGATCAGGGAATTGCGGTC | 1.73 |
| GGAACGAGGGCATTCCAGTTGATAGCATGGCGAT | -0.491 |
| TCTTGTAGTTCAAAGGTTAAGAAAGCCGAAGCCT | 0.439 |
| AATACAGGGTCACTAGGCCAGCGTAGGTACGAAT | 0.674 |
| CCTACTGGGCCATCAGCTCATTGATATCAACGTT | -0.576 |
| TAGCCTAGGTCATTCAGGGGCCAGTATTGAAAGC | -0.562 |
| TCTTGTAGATCAAAGGTTAGGAAAGCCGAAGCCT | 0.262 |
| GCGACTGAGGCATCAGCAGGTTACCATAACTTAA | -0.596 |
| ACACCAAGGTGATCGTGAGGTCGTTGATACTAAC | 0.0851 |
| TAGCCTAGGTCATGGGCCAGTCTACCACGCGAAC | -0.257 |
| CGGCAAAGTTCAACTAAGGTAACGTAAAGCACGC | 0.447 |
| CGTCCAAGGTCAGAAAGGTCAGTGAATGCCGAGT | 3.03 |

Tested on: RARb:RXRa (NR concentration 270 nM, RXRa partner concentration 90 nM)
Experiment: as above
How it was run: as §1

| Sequence | PBM binding z-score |
| --- | --- |
| TCTCGGAGGACAGGAAGGTCAGAGCTTTCCAGAG | 2.76 |
| ACTATTAGTTGACTTACGGCAACCGATACGACGC | 0.199 |
| CCGGACAGGTGAAAGGTAACTCAGTCTGGTACGC | 1.46 |
| ATCGAAAGGTCGAAGTGAGTATAGAGAAAGGGAA | 3.55 |
| ATATGTAGGTTATCGGCTCATTCAGTTTGCGCAT | 0.662 |
| CCTTCTGGGCCACGAAAGGTCATTGATTCAGTGA | 4.21 |
| CAAACTAGGTCAAGCTCAAAGTCGGTTTGTGCCA | 4.33 |
| TTACCAAGGTGAAAGGTAGTTGATGCACGCCTTG | 1.56 |
| CCAACTGGGCCACGAAAGGTCATTGATTCAGTGA | 4.02 |
| AGAATGAGGTTATACGTAGATCAGGCAAGAAAGT | 1.29 |
| CAAACCAGGTCAAGGTCAAAGTCGGTTTGTGCCA | 5.38 |
| TCATATAGGTAAACAGGTGAAAGTCCGTAAGTTA | 0.78 |
| CGAACGAGAGCATGAGTTGATAGCAAATGCCGAT | -0.53 |
| ACTTACGGGTCAACGAGGTTATGGCACGCGTATA | 4.32 |
| ATCGACAGGTCGACGAGGTGAGTATACACCGTTT | 1.53 |
| CAAACTAGGTCACAGAGGTCAAAGTCCGTGCGTA | 5.25 |
| CCTACTGGGCCAAAGGTCAATGATTCCAATGCTC | 4.5 |
| GCTGCTAGGTCAAATGATGGTCAGCTAAAGCTCG | 4.13 |
| AGAATGAGTTTATACGTAGATCAGGGAAGAAAGT | 0.0922 |
| TGAATGAGGGTATAAGATCAGGGAACGTTGCAAA | 0.303 |

| Sequence | PBM binding z-score |
| --- | --- |
| CCTCGGAGGACAACAGGAGGTCAGTGCTGCCAGA | 2.92 |
| TAGCCTAGGTCAGATCGGGCCAGTATGCGCTATA | 3.16 |
| CCTTTCGGGTCAAGGTTATAGCACGGGTGGTACG | 4.3 |
| GGAACGAGGGCAAAGCTGATAGCATCTGTCGACG | 1.99 |
| TAGCCTAGGTCATTGGGGCAGTATAGTACGCATC | 3.83 |
| ATCTCTAGGTAAGAGTCAGTTCAGTGAAGAACGC | 0.454 |
| AGAATGAGGTTAAGATCAGGCAAACAGAATACAT | 1.92 |
| TTACGAAGGTGAAGGTCGTTGATCCCTCTGTAGA | 2.23 |
| AGAATTAGGTTATTAAGATCAGGGAATTGCGGTC | 0.932 |
| GGAACGAGGGCATTCCAGTTGATAGCATGGCGAT | 1.81 |
| TCTTGTAGTTCAAAGGTTAAGAAAGCCGAAGCCT | 3.36 |
| AATACAGGGTCACTAGGCCAGCGTAGGTACGAAT | 4.17 |
| CCTACTGGGCCATCAGCTCATTGATATCAACGTT | -0.0601 |
| TAGCCTAGGTCATTCAGGGGCCAGTATTGAAAGC | 3.8 |
| TCTTGTAGATCAAAGGTTAGGAAAGCCGAAGCCT | 1.4 |
| GCGACTGAGGCATCAGCAGGTTACCATAACTTAA | -0.298 |
| ACACCAAGGTGATCGTGAGGTCGTTGATACTAAC | 1.47 |
| TAGCCTAGGTCATGGGCCAGTCTACCACGCGAAC | 3.74 |
| CGGCAAAGTTCAACTAAGGTAACGTAAAGCACGC | 5.16 |
| CGTCCAAGGTCAGAAAGGTCAGTGAATGCCGAGT | 5.34 |
